Among all 5,500 compounds or so, about 2,000 (36%) were called active. About 18% were inconclusive and are not listed. Cut-off read from the data, not from the text of the source: active = normalized growth mostly below about 0.91 (no sharp cut-off); inconclusive = no clear call, values can overlap the other calls; inactive = mostly above about 0.92. This is one part of the list.
Experiment: chemical genetic growth profiling, strain panel (AID 1159580);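 note: tested at 20 µM; growth read once vehicle control cultures reached saturation at 30 °C; 1 = growth at the plate median or of vehicle wells; lower values mean less growth of the strain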
Conditions: S. cerevisiae deletion strains, growth OD

Measured: normalized growth

O=c1cc(-c2ccccc2O)oc2cc(O)ccc12
inactive: locus YAL021C, strain ccr4, hits give low values 1.05 | locus YAL026C, strain drs2, hits give low values 0.977 | locus YAL030W, strain snc1, hits give low values 0.985 | locus YBL061C, strain skt5, hits give low values 0.976 | locus YBR009C, strain hhf1, hits give low values 0.979 | locus YBR023C, strain chs3, hits give low values 1 | locus YBR171W, strain sec66, hits give low values 0.951 | locus YBR231C, strain swc5, hits give low values 0.956 | locus YBR279W, strain paf1, hits give low values 0.996 | locus YCL011C, strain gbp2, hits give low values 0.977 | locus YCL016C, strain dcc1, hits give low values 1.02 | locus YCL069W, strain vba3, hits give low values 0.97 | locus YCR088W, strain abp1, hits give low values 0.956 | locus YDL005C, strain med2, hits give low values 0.956 | locus YDL040C, strain nat1, hits give low values 0.967 | locus YDR001C, strain nth1, hits give low values 0.978 | locus YDR069C, strain doa4, hits give low values 0.95 | locus YDR137W, strain rgp1, hits give low values 0.958 | locus YDR159W, strain sac3, hits give low values 0.91 | locus YDR195W, strain ref2 0.962 | locus YDR297W, strain sur2, hits give low values 0.964 | locus YDR334W, strain swr1, hits give low values 0.973 | locus YDR335W, strain msn5, hits give low values 0.979 | locus YDR392W, strain spt3, hits give low values 0.92 | locus YEL003W, strain gim4, hits give low values 0.968 | locus YEL037C, strain rad23, hits give low values 0.962 | locus YEL061C, strain CIN8 (second series), hits give low values 0.963 | locus YER015W, strain faa2, hits give low values 0.974 | locus YER016W, strain bim1, hits give low values 0.973 | locus YER111C, strain swi4, hits give low values 0.951 | locus YER155C, strain BEM2 (second series), hits give low values 0.955 | locus YFR010W, strain ubp6, hits give low values 0.952 | locus YGL167C, strain pmr1, hits give low values 0.972 | locus YGL173C, strain kem1, hits give low values 0.95 | locus YGL227W, strain vid30, hits give low values 0.964 | locus YGL240W, strain doc1, hits give low values 0.963 | locus YGL253W, strain hxk2, hits give low values 0.932 | locus YHR013C, strain ard1, hits give low values 0.952 | locus YHR027C, strain rpn1, hits give low values 0.965 | locus YHR030C, strain SLT2, hits give low values 0.978 | locus YHR079C, strain IRE1, hits give low values 0.987 | locus YHR142W, strain chs7, hits give low values 0.965 | locus YJL092W, strain hpr5, hits give low values 0.954 | locus YJL095W, strain BCK1 (second series), hits give low values 0.994 | locus YJL095W, strain BCK1, hits give low values 0.997 | locus YJL115W, strain asf1, hits give low values 0.97 | locus YJL129C, strain trk1, hits give low values 0.945 | locus YJL154C, strain vps35, hits give low values 0.979 | locus YJL164C, strain tpk1, hits give low values 0.992 | locus YJL166W, strain qcr8, hits give low values 0.966 | locus YJR066W, strain TOR1, hits give low values 0.929 | locus YKL160W, strain elf1, hits give low values 1.03 | locus YKR026C, strain gcn3, hits give low values 0.972 | locus YKR091W, strain srl3, hits give low values 0.982 | locus YLL001W, strain dnm1, hits give low values 0.987 | locus YLL026W, hits give low values 0.969 | locus YLL041C, strain sdh2, hits give low values 0.977 | locus YLR027C, strain aat2, hits give low values 0.998 | locus YLR113W, strain HOG1, hits give low values 1 | locus YLR221C, strain rsa3, hits give low values 0.938 | locus YLR258W, strain gsy2, hits give low values 0.994 | locus YLR262C, strain YPT6 (second series), hits give low values 0.968 | locus YLR320W, strain mms22, hits give low values 0.95 | locus YLR342W, strain FKS1, hits give low values 0.974 | locus YLR357W, strain rsc2, hits give low values 0.978 | locus YLR370C, strain arc18, hits give low values 0.966 | locus YLR384C, strain iki3, hits give low values 0.959 | locus YML120C, strain ndi1, hits give low values 0.996 | locus YMR058W, strain fet3, hits give low values 0.981 | locus YMR125W, strain sto1, hits give low values 0.977 | locus YMR129W, hits give low values 0.987 | locus YMR205C, strain PFK2, hits give low values 0.996 | locus YMR231W, strain pep5, hits give low values 0.966 | locus YNL071W, strain lat1, hits give low values 0.991 | locus YNL183C, strain NPR1, hits give low values 0.909 | locus YNL209W, strain ssb2, hits give low values 0.996 | locus YNL248C, strain rpa49, hits give low values 0.969 | locus YNL322C, strain KRE1 (second series), hits give low values 0.974 | locus YNR049C, strain mso1, hits give low values 0.979 | locus YOR001W, strain rrp6, hits give low values 0.899 | locus YOR070C, strain gyp1, hits give low values 0.978 | locus YOR080W, strain dia2, hits give low values 0.972 | locus YOR083W, strain WHI5, hits give low values 1.03 | locus YOR106W, strain vam3, hits give low values 0.989 | locus YOR231W, strain MKK1, hits give low values 0.989 | locus YOR265W, strain rbl2, hits give low values 0.97 | locus YOR270C, strain vph1, hits give low values 0.916 | locus YOR290C, strain snf2, hits give low values 1.02 | locus YPL051W, strain arl3, hits give low values 0.975 | locus YPL078C, strain atp4, hits give low values 1.05 | locus YPL106C, strain sse1, hits give low values 0.984 | locus YPL240C, strain hsp82, hits give low values 0.971 | locus YPL256C, strain CLN2, hits give low values 0.95

Source: PubChem BioAssay AID1159580 (chemical genetic matrix, 2015)
